Assay results published in the supplement of paper PMC8728848.
This excerpt belongs to a sample that is enriched for the strongest signals.

Tests used:
Experiment in all cases: glycan array binding signal (z-score within array); higher = stronger binding
Settings in all cases: glycan notation: IUPAC condensed, linker removed
[1] = molecular target: Fuc(a1-2)Gal(b1-3)GlcNAc(b1-3)[Neu5Ac(a2-6)Gal(b1-4)GlcNAc(b1-6)]Gal(b1-4)Glc
How it was run: (§1)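 The binding signal is a Z-score computed within each array. Data were drawn from 3228 arrays in the Consortium for Functional Glycomics database, restricted to those with a known protein sequence. Scores were averaged over arrays of the same protein sequence at different concentrations or buffers, and over linkers, and negative values can be taken as non-binding.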

[2] = molecular target: Fuc(a1-3)[Gal(b1-4)]GlcNAc(b1-6)GalNAc
How it was run: as §1

Gal(a1-2)Gal = molecular target: Gal(a1-2)Gal
How it was run: as §1

[3] = molecular target: Gal(a1-3)Gal(b1-3)GlcNAc(b1-6)GalNAc
How it was run: as §1

[4] = molecular target: Gal(a1-3)Gal(b1-3)[Fuc(a1-4)]GlcNAc(b1-2)Man(a1-3)[Gal(a1-3)Gal(b1-3)[Fuc(a1-4)]GlcNAc(b1-2)Man(a1-6)]Man(b1-4)GlcNAc(b1-4)GlcNAc
How it was run: as §1

[5] = molecular target: Gal(a1-3)[Gal(a1-4)]Gal(b1-4)GlcNAc
How it was run: as §1

Gal(a1-4)Gal(b1-4)Glc = molecular target: Gal(a1-4)Gal(b1-4)Glc
How it was run: as §1

[6] = molecular target: Gal(b1-3)GlcNAc(b1-2)Man(a1-3)[GlcNAc(b1-4)][Gal(b1-3)GlcNAc(b1-2)Man(a1-6)]Man(b1-4)GlcNAc(b1-4)GlcNAc
How it was run: as §1

Gal(b1-3)GlcNAc6S = molecular target: Gal(b1-3)GlcNAc6S
How it was run: as §1

[7] = molecular target: Gal(b1-4)GlcNAc(b1-3)Gal(b1-4)GlcNAc(b1-2)[Gal(b1-4)GlcNAc(b1-3)Gal(b1-4)GlcNAc(b1-6)]Man(a1-6)[Gal(b1-4)GlcNAc(b1-3)Gal(b1-4)GlcNAc(b1-2)Man(a1-3)]Man(b1-4)GlcNAc(b1-4)[Fuc(a1-6)]GlcNAc
How it was run: as §1

[8] = molecular target: Gal(b1-4)GlcNAc(b1-3)Gal(b1-4)GlcNAc(b1-3)Gal(b1-4)GlcNAc(b1-2)[Gal(b1-4)GlcNAc(b1-3)Gal(b1-4)GlcNAc(b1-3)Gal(b1-4)GlcNAc(b1-6)]Man(a1-6)[Gal(b1-4)GlcNAc(b1-3)Gal(b1-4)GlcNAc(b1-3)Gal(b1-4)GlcNAc(b1-2)Man(a1-3)]Man(b1-4)GlcNAc(b1-4)[Fuc(a1-6)]GlcNAc
How it was run: as §1

[9] = molecular target: Gal(b1-4)GlcNAc(b1-3)Gal(b1-4)GlcNAc(b1-3)Gal(b1-4)GlcNAc(b1-3)Gal(b1-4)GlcNAc(b1-3)Gal(b1-4)GlcNAc(b1-2)Man(a1-3)[Gal(b1-4)GlcNAc(b1-3)Gal(b1-4)GlcNAc(b1-3)Gal(b1-4)GlcNAc(b1-3)Gal(b1-4)GlcNAc(b1-3)Gal(b1-4)GlcNAc(b1-2)Man(a1-6)]Man(b1-4)GlcNAc(b1-4)GlcNAc
How it was run: as §1

[10] = molecular target: Gal(b1-4)GlcNAc(b1-3)Gal(b1-4)GlcNAc(b1-3)Gal(b1-4)GlcNAc(b1-3)Gal(b1-4)GlcNAc(b1-3)Gal(b1-4)GlcNAc(b1-2)Man(a1-3)[Gal(b1-4)GlcNAc(b1-3)Gal(b1-4)GlcNAc(b1-3)Gal(b1-4)GlcNAc(b1-3)Gal(b1-4)GlcNAc(b1-3)Gal(b1-4)GlcNAc(b1-2)Man(a1-6)]Man(b1-4)GlcNAc(b1-4)[Fuc(a1-6)]GlcNAc
How it was run: as §1

[11] = molecular target: Gal(b1-4)GlcNAc(b1-3)Gal(b1-4)GlcNAc(b1-3)Gal(b1-4)GlcNAc(b1-3)Gal(b1-4)GlcNAc(b1-3)Gal(b1-4)GlcNAc(b1-3)Gal(b1-4)GlcNAc(b1-2)Man(a1-3)[Gal(b1-4)GlcNAc(b1-3)Gal(b1-4)GlcNAc(b1-3)Gal(b1-4)GlcNAc(b1-3)Gal(b1-4)GlcNAc(b1-3)Gal(b1-4)GlcNAc(b1-3)Gal(b1-4)GlcNAc(b1-2)Man(a1-6)]Man(b1-4)GlcNAc(b1-4)GlcNAc
How it was run: as §1

[12] = molecular target: Gal(b1-4)GlcNAc(b1-3)[Gal(b1-4)GlcNAc(b1-6)]Gal(b1-4)GlcNAc
How it was run: as §1

Gal(b1-4)GlcNAc6P = molecular target: Gal(b1-4)GlcNAc6P
How it was run: as §1

Gal6P(b1-4)GlcNAc = molecular target: Gal6P(b1-4)GlcNAc
How it was run: as §1

GalNAc(a1-3)Gal = molecular target: GalNAc(a1-3)Gal
How it was run: as §1

GalNAc(b1-3)GlcNAc = molecular target: GalNAc(b1-3)GlcNAc
How it was run: as §1

GalNAc6S(b1-4)GlcNAc = molecular target: GalNAc6S(b1-4)GlcNAc
How it was run: as §1

GlcA(b1-6)Gal = molecular target: GlcA(b1-6)Gal
How it was run: as §1

[13] = molecular target: GlcNAc(a1-4)Gal(b1-4)GlcNAc(b1-3)Gal(b1-4)Glc
How it was run: as §1

[14] = molecular target: GlcNAc(b1-2)Man(a1-3)[GlcNAc(b1-4)][GlcNAc(b1-2)Man(a1-6)]Man(b1-4)GlcNAc(b1-4)[Fuc(a1-6)]GlcNAc
How it was run: as §1

GlcNAc(b1-3)Gal = molecular target: GlcNAc(b1-3)Gal
How it was run: as §1

[15] = molecular target: GlcNAc(b1-3)Gal(b1-4)GlcNAc(b1-3)Gal(b1-4)GlcNAc(b1-3)Gal(b1-4)GlcNAc(b1-3)Gal(b1-4)GlcNAc(b1-2)Man(a1-3)[GlcNAc(b1-3)Gal(b1-4)GlcNAc(b1-3)Gal(b1-4)GlcNAc(b1-3)Gal(b1-4)GlcNAc(b1-3)Gal(b1-4)GlcNAc(b1-2)Man(a1-6)]Man(b1-4)GlcNAc(b1-4)[Fuc(a1-6)]GlcNAc
How it was run: as §1

[16] = molecular target: GlcNAc(b1-3)Gal(b1-4)GlcNAc(b1-3)GalNAc
How it was run: as §1

[17] = molecular target: Man(a1-3)[Man(a1-6)]Man(a1-6)[Man(a1-3)]Man(b1-4)GlcNAc(b1-4)GlcNAc
How it was run: as §1

[18] = molecular target: Neu5Ac(a2-3)Gal(b1-3)GlcNAc(b1-3)GalNAc
How it was run: as §1

[19] = molecular target: Neu5Ac(a2-3)Gal(b1-3)[Fuc(a1-4)]GlcNAc(b1-3)Gal(b1-4)[Fuc(a1-3)]GlcNAc
How it was run: as §1

[20] = molecular target: Neu5Ac(a2-3)Gal(b1-3)]Neu5Ac(a2-3)Gal(b1-4)]GlcNAc
How it was run: as §1

[21] = molecular target: Neu5Ac(a2-3)Gal(b1-4)GlcNAc(b1-2)[Neu5Ac(a2-3)Gal(b1-4)GlcNAc(b1-4)]Man(a1-3)[GlcNAc(b1-4)][Neu5Ac(a2-3)Gal(b1-4)GlcNAc(b1-2)[Neu5Ac(a2-3)Gal(b1-4)GlcNAc(b1-6)]Man(a1-6)]Man(b1-4)GlcNAc(b1-4)GlcNAc
How it was run: as §1

[22] = molecular target: Neu5Ac(a2-3)Gal(b1-4)[Fuc(a1-3)]GlcNAc(b1-6)[Gal(b1-3)]GalNAc
How it was run: as §1

[23] = molecular target: Neu5Ac(a2-3)[GalNAc(b1-4)]Gal(b1-4)GlcNAc(b1-3)GalNAc
How it was run: as §1

[24] = molecular target: Neu5Ac(a2-6)Gal(b1-4)GlcNAc(b1-2)Man(a1-3)Man(b1-4)GlcNAc(b1-4)GlcNAc
How it was run: as §1

[25] = molecular target: Neu5Ac(a2-6)Gal(b1-4)GlcNAc(b1-3)[Neu5Ac(a2-6)Gal(b1-4)GlcNAc(b1-6)]GalNAc
How it was run: as §1

[26] = molecular target: Neu5Ac(a2-8)Neu5Gc(a2-3)Gal(b1-4)GlcNAc
How it was run: as §1

[27] = molecular target: Neu5Ac9Ac(a2-3)Gal(b1-4)GlcNAc
How it was run: as §1

B1: PX9961J-bvu-499-24-499 (Bacteroides vulgatus) (protein)
chain: LNTDPSTAVPSDDAIKNIDDAQVALNGIYRLASAHSYYGDNYLYYADCRGEDVQARINKGAGRRVSPYYFFDVTADDNFNITLVWNQPYKVIHQANSLIEKLDAGNAGNARPEEVARIKSEALAMRGLALFDLTRLFGMPYTLDNGASLGVPIEIQTTLEDHAPERNTVAQCYEQVLKDLNDALGGLTKEKHDAYMNYWSVKALLSRVYLYMNDNENALKCAEEVINDNGGIYRLFTHDEYPSVWGKDFNSESLFEFYFTMSEPSGGSGGEGAPMVYADNVKDWNNLILTKAYLDLLNEDPEDVRHVFPHLPENAVADTLPVAAKGQPKYLIKYPGKSGSVTDAVSTVNPQDNDLCILRLSEVYLNAAEAAFKIGNTEKALTYLNAIVTRANPAKSVTSADLSLERILKERRKELVGEGHAFFDYMRNGKSVDRSGGWHLTMPEDARVIAPSDPRVALPIPQTEIDANPNIVQNPR
[1]
  glycan array binding signal (z-score): -0.281
[2]
  glycan array binding signal (z-score): -0.674
Gal(a1-2)Gal
  glycan array binding signal (z-score): -0.036
[3]
  glycan array binding signal (z-score): 1.19
[4]
  glycan array binding signal (z-score): 2.95
[5]
  glycan array binding signal (z-score): 3.12
Gal(a1-4)Gal(b1-4)Glc
  glycan array binding signal (z-score): -0.223
[6]
  glycan array binding signal (z-score): 2.45
Gal(b1-3)GlcNAc6S
  glycan array binding signal (z-score): -0.142
[7]
  glycan array binding signal (z-score): 3.83
[8]
  glycan array binding signal (z-score): 0.849
[9]
  glycan array binding signal (z-score): 4.09
[10]
  glycan array binding signal (z-score): 2.67
[11]
  glycan array binding signal (z-score): 0.326
[12]
  glycan array binding signal (z-score): -0.048
Gal(b1-4)GlcNAc6P
  glycan array binding signal (z-score): 0.028
Gal6P(b1-4)GlcNAc
  glycan array binding signal (z-score): -0.613
GalNAc(a1-3)Gal
  glycan array binding signal (z-score): 2.34
GalNAc(b1-3)GlcNAc
  glycan array binding signal (z-score): 0.212
GalNAc6S(b1-4)GlcNAc
  glycan array binding signal (z-score): 2.75
GlcA(b1-6)Gal
  glycan array binding signal (z-score): 0.034
[13]
  glycan array binding signal (z-score): 0.01
[14]
  glycan array binding signal (z-score): -0.709
GlcNAc(b1-3)Gal
  glycan array binding signal (z-score): -0.109
[15]
  glycan array binding signal (z-score): 2.84
[16]
  glycan array binding signal (z-score): 0.1
[17]
  glycan array binding signal (z-score): -0.181
[18]
  glycan array binding signal (z-score): 0.006
[19]
  glycan array binding signal (z-score): -0.506
[20]
  glycan array binding signal (z-score): 0.358
[21]
  glycan array binding signal (z-score): -0.208
[22]
  glycan array binding signal (z-score): -0.279
[23]
  glycan array binding signal (z-score): -0.342
[24]
  glycan array binding signal (z-score): 0.368
[25]
  glycan array binding signal (z-score): -0.732
[26]
  glycan array binding signal (z-score): 19
[27]
  glycan array binding signal (z-score): -0.319
